In the library only some 1.3% were active in any assay of this set; here they are far more common.
GLD-1 TGE inh: GLD-1/TGE RNA complex disruptors, primary screen, biochemical, fluorescence polarization | Female germline-specific tumor suppressor gld-1 (Caenorhabditis elegans), Q17339 | purified GLD-1 + fluorescein TGE RNA | inhibition, % at 5.96 µM | 320,000 tested, 0.44% active | AID 2280, 2010;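 active = percent inhibition above a per-plate cutoff, the plate mean of test compounds plus 3 SD, cut at about 30% in these data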
MEX-5 binding: MEX-5 zinc finger RNA-binding disruptors – biochemical, C. elegans, fluorescence polarization, MLPCN library, primary screen. MEX-5/FITC-TCR2 RNA binding; stronger effect = lower value. activity score (negative = inhibition of binding), % at 10 µM. 300,000 tested, 0.38% active;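 active = inhibition past about -25% in most replicates, and total fluorescence under double the plate's negative control median, limit read from the data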
Target sequence (Q9XUB2 whole entry, looked up): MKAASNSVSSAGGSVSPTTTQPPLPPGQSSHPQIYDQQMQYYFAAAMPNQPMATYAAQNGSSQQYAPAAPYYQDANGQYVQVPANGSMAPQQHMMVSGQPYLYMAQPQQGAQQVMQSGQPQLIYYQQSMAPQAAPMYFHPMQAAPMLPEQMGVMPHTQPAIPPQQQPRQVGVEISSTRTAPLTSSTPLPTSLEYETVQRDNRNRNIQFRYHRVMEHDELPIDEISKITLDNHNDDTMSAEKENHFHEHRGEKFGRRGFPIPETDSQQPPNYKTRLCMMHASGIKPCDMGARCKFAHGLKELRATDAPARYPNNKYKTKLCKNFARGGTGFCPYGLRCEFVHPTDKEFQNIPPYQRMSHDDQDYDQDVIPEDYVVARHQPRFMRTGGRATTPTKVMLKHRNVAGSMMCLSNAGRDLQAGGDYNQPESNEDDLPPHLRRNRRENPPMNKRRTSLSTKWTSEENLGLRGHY
eLon inh: inhibitors of E. coli Lon protease, primary screen, biochemical, fluorescence polarization; AID 602123, 2011; 360,000 tested, 0.42% active; inhibition, % at 7.94 µM; purified E. coli Lon protease; P0A9M0; in the data active = inhibition above about 13%, passing the limit was not always enough
EBV gp42 block: Epstein-Barr virus gp42 inhibitors, primary screen, biochemical, uHTS, fluorescence polarization | Glycoprotein 42 (Epstein-Barr virus (strain AG876)), Q1HVG2 | Fluorescence polarization binding assay, mP read-out | inhibition, % (tested at 21.74 µM) | 220,000 tested, 0.42% active | AID 1085, 2008; in the data active = inhibition above about 50%
Target sequence (Q1HVG2 whole entry, looked up): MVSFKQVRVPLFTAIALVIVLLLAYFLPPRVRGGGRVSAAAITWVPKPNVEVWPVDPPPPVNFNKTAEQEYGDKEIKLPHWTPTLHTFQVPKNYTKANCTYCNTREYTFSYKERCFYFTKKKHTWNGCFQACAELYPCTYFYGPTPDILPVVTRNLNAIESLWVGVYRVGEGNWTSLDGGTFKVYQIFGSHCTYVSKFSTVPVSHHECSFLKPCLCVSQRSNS
Bcl-xL primary: inhibitors of human Bcl-xL, primary screen, biochemical, fluorescence polarization, HTS; Bcl-2-like protein 1 (Homo sapiens), Q07817; GST-Bcl-xL / FITC-Bim BH3 peptide fluorescence polarization; inhibition, % at 10.9 µM; 320,000 tested, 0.7% active; AID 2129, 2009;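 active = inhibition above the mean of all tested compounds plus 3 SD, cutoff set per campaign, cut at about 30% in these data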;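 also: inhibitors lower millipolarization by displacing the labeled peptide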
GLD-1 TGE cf: GLD-1/TGE RNA binding inhibitors, retest, confirmation, biochemical, fluorescence polarization, triplicate. shares compounds with GLD-1 TGE inh. GLD-1/FL-TGE RNA fluorescence polarization. 550 tested, 10% active. inhibition, % at 5.96 µM;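 active = average inhibition across triplicates above the hit cutoff set in the primary screen, cut at about 32% in these data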
Each line names hits and unclear results; the compound was inactive in the other large screens (follow-up assays come after a bar, where shown).

CCOC(=O)N1CCN(C2=Nc3cccc4cccc2c34)CC1	GLD-1 TGE inh 49, MEX-5 binding inconclusive, Bcl-xL primary 39 | GLD-1 TGE cf inactive
O=C(/C=C/c1ccc(Cl)cc1)NCc1cccs1	GLD-1 TGE inh 65 | GLD-1 TGE cf inactive
COc1ccc(C(O)c2ncc(-c3ccccc3C)[nH]2)cc1 (configuration not stated)	none (no result: GLD-1 TGE inh, MEX-5 binding, EBV gp42 block, Bcl-xL primary)
CN(CC(=O)Nc1n[nH]c(=S)s1)S(=O)(=O)c1cccc2cccnc12	GLD-1 TGE inh 112 (no result: EBV gp42 block) | GLD-1 TGE cf inactive
O=C(O)C(Cc1ccccc1)N1C(=O)/C(=C/C=C/c2ccco2)SC1=S (configuration not stated)	none (no result: GLD-1 TGE inh, Bcl-xL primary)
COc1ccccc1C(=O)NCC(=O)NNc1ncnc(N)c1[N+](=O)[O-]	none (no result: eLon inh)
CC1(OC(=O)c2ccco2)C(=O)C=C2C=C(c3ccsc3)OC=C2C1=O (configuration not stated)	none (no result: eLon inh, EBV gp42 block)
CCCCC1=CC2=C(c3ccco3)C(=O)C(C)(OC(=O)c3ccc(OC)cc3)C(=O)C2=CN1c1ccc(OC)cc1 (configuration not stated)	GLD-1 TGE inh 33, Bcl-xL primary 30 | GLD-1 TGE cf inactive
Nc1c(-c2cccc([N+](=O)[O-])c2)nc2ccccn12	GLD-1 TGE inh 32 | GLD-1 TGE cf 43
CCOC(=O)C1=C(C)NC(C)=C(C(=O)OCC)C1C(=O)OCC(=O)NCCc1ccc(S(N)(=O)=O)cc1	none (no result: EBV gp42 block)
O=C(C1CCC(=O)N(C2CCCCCC2)C1)N1CCN(c2ccccc2Cl)CC1 (configuration not stated)	GLD-1 TGE inh 31, Bcl-xL primary 89 (no result: EBV gp42 block) | GLD-1 TGE cf inactive
CC(=O)Nc1nc2n(n1)C(c1ccccc1)C=C(c1ccccc1)N2 (configuration not stated)	GLD-1 TGE inh 47, eLon inh 31, Bcl-xL primary 57 | GLD-1 TGE cf inactive
Cc1ccc(OCC(=O)c2ccc(Cl)s2)c([N+](=O)[O-])n1	GLD-1 TGE inh 31 | GLD-1 TGE cf inactive
Cc1ccc2cc(CN(CCO)Cc3nnnn3Cc3ccc(F)cc3)c(=O)[nH]c2c1	none
CNC(=O)CN1C(=O)NC2(CCc3ccccc32)C1=O (configuration not stated)	none
ClN=C1C=CC=CC1=NCl	none (no result: GLD-1 TGE inh, MEX-5 binding, EBV gp42 block, Bcl-xL primary)
COc1ccc(CCCc2nnc(SCC(=O)NN)o2)c(C)c1	none (no result: EBV gp42 block)
Nc1c(C(=O)Nc2cccc(Cl)c2Cl)sc2nc(-c3cccnc3)ccc12	none
Cc1ccc(S(=O)(=O)N[C@H](C(=O)Oc2ccc3c(C(F)(F)F)cc(=O)oc3c2)c2ccccc2)cc1	GLD-1 TGE inh 50, eLon inh 20, Bcl-xL primary 45 | GLD-1 TGE cf 44
COC(C[C@@H](O)CC(=O)COCc1ccccc1)OC	none (no result: GLD-1 TGE inh, Bcl-xL primary)
CC(C)(C)CN1C(=O)C(=O)NC[C@@H]1CC1CCCCC1	none (no result: GLD-1 TGE inh, MEX-5 binding, EBV gp42 block, Bcl-xL primary)
Cn1cc(S(=O)(=O)N2CCNCC2)cc1C(N)=O	none (no result: MEX-5 binding, EBV gp42 block, Bcl-xL primary)
CCOC(=O)c1ccc(NC(=O)[C@@H](NC(N)=O)C(C)C)cc1	GLD-1 TGE inh 98, Bcl-xL primary 110 | GLD-1 TGE cf inactive
CC(=O)Oc1ccc(N2C(=O)C3C(C2=O)C(C(=O)c2ccc(Cl)cc2)N2CCCC32)cc1 (configuration not stated)	GLD-1 TGE inh 58, Bcl-xL primary 78 | GLD-1 TGE cf inactive
CN1C(=O)c2ccc(N3CCCC3)cc2C1=O	GLD-1 TGE inh 36, Bcl-xL primary 48 | GLD-1 TGE cf inactive
O=C(CNC(=O)c1cccnc1)N/N=C/c1ccc(O)cc1O	GLD-1 TGE inh 33 (no result: EBV gp42 block) | GLD-1 TGE cf inactive
Cc1cccn2c(=O)c3cc(C(=O)NCCCn4ccnc4)n(C)c3nc12	Bcl-xL primary 44.4
N#CC1=C2N=C(N)c3ccccc3N2C2=C(C(=O)CCC2)C1c1cccc(Cl)c1 (configuration not stated)	GLD-1 TGE inh 48 | GLD-1 TGE cf inactive
Cc1cc2ccccc2n1CCNC(=O)C1CC1	GLD-1 TGE inh 35 (no result: EBV gp42 block) | GLD-1 TGE cf inactive
Cc1cc(C)n2nc(C)c(Br)c2n1	none
COC(=O)c1ccc(NC(=O)CSc2nnc(-c3ccccc3Br)n2-c2ccccc2)cc1	GLD-1 TGE inh 46 (no result: EBV gp42 block) | GLD-1 TGE cf inactive
CN(NC1CC(=O)N(c2ccccc2)C1=O)c1ccccc1 (configuration not stated)	none (no result: MEX-5 binding)
O=C1CCCC2=C1Sc1ccccc1N2	GLD-1 TGE inh 31, EBV gp42 block 65, Bcl-xL primary 58 | GLD-1 TGE cf inactive
O=[N+]([O-])c1cccc(C=Nc2cccc3ccccc23)c1O	none (no result: EBV gp42 block)
CCOC(=O)CSc1nnc(CSc2nc(C)cc(C)n2)n1Cc1ccco1	GLD-1 TGE inh 36 | GLD-1 TGE cf inactive
CCn1c(CSc2ncccn2)nnc1SCC(=O)N1CCc2ccccc21	GLD-1 TGE inh 36, Bcl-xL primary 99 | GLD-1 TGE cf inactive
Cc1cc2ccccc2n1CCNC(=O)C1CCCC1	none (no result: MEX-5 binding)
O=C(O)c1ccccc1N=Nc1ccc(O)cc1	GLD-1 TGE inh 39, Bcl-xL primary 58 (no result: EBV gp42 block) | GLD-1 TGE cf 33
COc1ccccc1C1C=C(c2ccccc2)Nc2nnnn21 (configuration not stated)	none
COc1cc(C2Nc3cc(C)c(C)cc3NC3=C2C(=O)CC(C)(C)C3)ccc1OC(C)=O (configuration not stated)	none (no result: EBV gp42 block)
COc1cc(CNCCNC(=O)c2nonc2N)ccc1OCc1ccc(Cl)cc1	none
COc1cc(C(=O)N2CCCN(C)CC2)cc(OC)c1C	none (no result: EBV gp42 block)
COc1ccccc1-c1cnn2c(NC3CCCC3)cc(C)nc12	GLD-1 TGE inh 66 (no result: EBV gp42 block) | GLD-1 TGE cf inactive
CCCc1cc(=O)n2[nH]c(-c3ccc(Cl)cc3)cc2n1	none (no result: EBV gp42 block)
O=C1C(C=Nc2ccccc2O)=C(O)c2ccccc21	none
CCCn1c(N)c(N(CCOC)C(=O)Cc2ccc(S(=O)(=O)N3CCOCC3)s2)c(=O)[nH]c1=O	GLD-1 TGE inh 38, MEX-5 binding -26, Bcl-xL primary 41 (no result: EBV gp42 block) | GLD-1 TGE cf 51
CC(=O)NC(C)(c1ccccc1)c1nc(-c2cccc(C(F)(F)F)c2)cs1 (configuration not stated)	none (no result: GLD-1 TGE inh, MEX-5 binding, EBV gp42 block, Bcl-xL primary)
CSCCC(NC(=O)c1ccco1)C(=O)NCC1CCCO1 (configuration not stated)	none (no result: MEX-5 binding, EBV gp42 block)
CCCCN(CCCC)S(=O)(=O)c1ccc(NC(=O)Cc2cccs2)cc1	none
CCNC(=O)CC1SC(=Nc2ccc(C)c([N+](=O)[O-])c2)N(C)C1=O (configuration not stated)	GLD-1 TGE inh 31 (no result: EBV gp42 block) | GLD-1 TGE cf inactive

Screening data: PubChem BioAssay, several laboratories
